Laboratory results published in PubChem BioAssay (NCI).
About 83,000 compounds went through this panel and 20% of them were active in at least one assay; those are over-represented in the sample as a whole.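 For each line, cells grew in 96-well plates with the test compound present at a single concentration for 48 hours.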 Unmarked numbers belong to inactive results. The source made the active and inactive calls. How the source made its calls: active means growth percent below 10; inactive means the rest.

Each compound was assayed on HL-60(TB) leukemia (assay: NCI-60 one-dose screen, 48 h (100 = growth as untreated, 0 = no growth, -100 = all killed)). Details: 10 µM unless noted.

Compound	growth
COc1cc(C(=O)c2c(-c3ccccc3)oc3c(OC)cccc23)cc(OC)c1OC	-6.56% (active)
COc1cc(-c2nn(-c3cccc(NC(=O)NCCNC(=O)c4cccc(C(F)(F)F)c4)c3)cc2-c2ccncc2)ccc1Cl	16.8%
FC(F)(F)c1[nH]ncc1-c1nc2ccc3n[nH]c(C#Cc4cccnc4)c3c2c2c1CCCC2	24.4%
O=C1/C(=C/c2ccc([N+](=O)[O-])cc2)CN(C(=O)CCN2CCC(=NO)CC2)C/C1=C\c1ccc([N+](=O)[O-])cc1	2.62% (active)
COc1ccc(C(c2cc(OC)c(OC)c(OC)c2)n2ccnc2)cc1O (stereo not drawn)	-35.9% (active)
O=[N+]([O-])c1cc2ncccc2c2ncccc12	88.1%
COc1cccc2c1C(=O)c1c(O)c3c(c(O)c1C2=O)CC(O)(/C(C)=N/NC(=O)CCCCC(=O)N/N=C(\C)C1(O)Cc2c(O)c4c(c(O)c2C(OC2CC(N)C(O)C(C)O2)C1)C(=O)c1c(OC)cccc1C4=O)CC3OC1CC(N)C(O)C(C)O1 (stereo not drawn)	-9.19% [5 µM] (active)
COc1ncnc2c1cnn2C	114%
COc1cc(-c2ccc(-[n+]3nc(-c4ccc([N+](=O)[O-])cc4)nn3-c3ccc([N+](=O)[O-])cc3)c(OC)c2)ccc1-[n+]1nc(-c2ccc([N+](=O)[O-])cc2)nn1-c1ccc([N+](=O)[O-])cc1	14.2%
O=C1Nc2ccccc2/C1=C/c1cccn1CCCCCCn1c2ccccc2c(=O)c2ccccc21	54.5%
Nc1nc(Nc2cccnc2)sc1C(=O)c1ccccc1F	-35.6% (active)
COc1ccc(-c2ncc(-c3ccccc3)[nH]2)cc1OC	-30.2% (active)
CC(C)C1=NOC(=O)C1=Cc1cn(-c2ccccc2)nc1-c1ccccc1	-45.2% (active)
O=COCCCc1ccccc1	106%
CCOC(=O)c1ccc(N2NC(=O)/C(=C/c3ccc([N+](=O)[O-])o3)C2=O)cc1	85.5%
CNC1=CC(=O)c2c(C(=O)OC)c(C)[n+]([O-])c(C)c2C1=O	29%
O=C1/C(=C/c2ccc([N+](=O)[O-])s2)Oc2cc(Cl)ccc21	-11.7% (active)
Cc1nc2sc(C(=O)Nc3ccc(Br)cc3)c(N)c2cc1C(O)c1ccccc1 (stereo not drawn)	22.4%
COc1cc(CSc2nc3ccc(C)cc3c(=O)n2-c2ccccc2)cc(OC)c1OC	12.2%
COc1cc([C@@H]2c3cc4c(cc3C(O[C@@H]3O[C@@H]5CO[C@@H](c6cccs6)OC5[C@H](O)[C@H]3O)C3COC(=O)[C@@H]32)OCO4)cc(OC)c1O (stereo partly drawn)	-21.7% (active)
O=C1COCCN1c1ccc(NCc2cn(Cc3cccc4ccccc34)c3ccccc23)cc1	96.4%
COc1cc(C=C2C(=O)N(C)C(=O)N(C)C2=O)cc(CN2CCCCC2)c1O	96.3%
O=C(CSc1nc2ccc([N+](=O)[O-])cc2[nH]1)Nc1cccc(Cl)c1	16.9%
